In the library only some 10% were active in any assay of this set; here they are far more common.
HP1b chromo inh: HP1-beta chromodomain-methylated histone interaction inhibition. P83916. Potency, µM (titrated, usually from 114 µM), actives largely listed as inhibitors. AlphaScreen HP1-beta / biotin-H3K9me3 peptide binding. AID 540317. 390,000 compounds, 0.56% hits; further: nearly all actives have a fitted effect of over 70% in size
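Compound inhibition of the preformed complex between 50 nM HP1-beta and 50 nM biotinylated H3K9me3 peptide was read by AlphaScreen. Buffer was PBS pH 7.4 with 0.01% Tween-20. Incubations ran 30 min at room temperature, with 10 ug/mL donor/acceptor beads.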
JMJD2A Tudor inh: inhibitors of human JMJD2A Tudor domain; AlphaScreen JMJD2A-Tudor / H3K4me3 peptide binding; Potency, µM (highest dose often 114 µM), hits mostly inhibitors; 390,000 compounds, 4.4% hits; O75164; further: nearly all actives have a fitted effect of over 50% in size
Target sequence (O75164 whole entry, looked up, the tested form may be a part): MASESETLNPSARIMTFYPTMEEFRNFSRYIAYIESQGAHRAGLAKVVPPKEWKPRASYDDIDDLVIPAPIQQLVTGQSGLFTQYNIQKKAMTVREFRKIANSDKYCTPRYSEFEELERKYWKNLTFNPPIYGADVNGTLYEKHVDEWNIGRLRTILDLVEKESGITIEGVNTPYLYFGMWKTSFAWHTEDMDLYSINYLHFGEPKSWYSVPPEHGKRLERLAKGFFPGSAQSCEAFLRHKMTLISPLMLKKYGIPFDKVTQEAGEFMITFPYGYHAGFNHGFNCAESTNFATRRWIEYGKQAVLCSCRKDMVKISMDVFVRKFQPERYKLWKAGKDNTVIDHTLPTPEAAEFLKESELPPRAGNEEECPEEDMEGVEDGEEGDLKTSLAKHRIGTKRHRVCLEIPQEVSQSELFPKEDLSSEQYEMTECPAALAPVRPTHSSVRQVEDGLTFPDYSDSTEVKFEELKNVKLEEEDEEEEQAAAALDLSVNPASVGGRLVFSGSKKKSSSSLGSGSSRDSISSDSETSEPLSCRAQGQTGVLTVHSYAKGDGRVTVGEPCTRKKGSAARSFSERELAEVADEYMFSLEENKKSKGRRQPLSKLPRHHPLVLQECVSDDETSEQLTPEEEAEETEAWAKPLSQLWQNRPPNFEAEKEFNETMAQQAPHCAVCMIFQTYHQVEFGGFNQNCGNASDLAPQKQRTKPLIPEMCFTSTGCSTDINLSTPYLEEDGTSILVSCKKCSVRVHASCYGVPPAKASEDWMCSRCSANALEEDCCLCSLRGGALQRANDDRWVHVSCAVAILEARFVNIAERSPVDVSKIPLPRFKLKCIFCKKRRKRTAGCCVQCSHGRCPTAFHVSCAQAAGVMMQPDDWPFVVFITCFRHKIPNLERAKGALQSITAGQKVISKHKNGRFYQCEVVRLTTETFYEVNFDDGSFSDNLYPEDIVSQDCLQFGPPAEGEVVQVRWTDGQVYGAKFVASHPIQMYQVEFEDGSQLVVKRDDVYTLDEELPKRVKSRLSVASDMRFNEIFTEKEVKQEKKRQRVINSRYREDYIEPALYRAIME
BAZ2B inh: blocks human BAZ2B; AlphaScreen BAZ2B-H3K14Ac peptide displacement; Potency, µM (top dose mostly 114 µM), hits mostly inhibitors; 360,000 compounds, 4.4% hits; Q9UIF8; AID 504333; further: nearly all actives have a fitted effect of over 60% in size
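Complex of BAZ2B and biotin-H3K14Ac (50 nM apiece) forms over 30 min at RT, then faces library compounds up to 110 uM for another 30 min; AlphaScreen beads added, 20 min dark incubation, luminescence read.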
Six1-Eya2 inh: inhibitors of human Six1/Eya2 interaction; activity change, % (concentration not given with the values); AlphaScreen GST-Six1/His-Eya2 binding, biochemical; hits give low values; 360,000 compounds, 0.56% hits; Q15475+O00167; in the data active means activity change below about -65%; inconclusive means mostly about -30% to -63%
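GST-Six1 + His-Eya2 (5X stock: 250/500 nM); Tris pH 8.0, 300 mM NaCl, 0.05% BSA, 0.02% Tween 20; GSH donor/Ni acceptor beads; 1 h 37 °C dark; AlphaScreen readout.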
G9a block: blocks human histone lysine methyltransferase G9a. Potency, µM (doses to about 102 µM), hits mostly inhibitors. G9a H3K9 monomethylation, AlphaScreen, 2 h. Q96KQ7. 350,000 compounds, 8.8% hits; further: nearly all actives have a fitted effect of over 75% in size
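Compounds were preincubated with 20 nM G9a for 15 min, after which biotinylated H3K9 peptide (500 nM) and SAM (20 uM) started a 2 h room-temperature reaction. Monomethylated product was quantified by antibody-based AlphaScreen chemiluminescence.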
CtBP-E1A inh: CtBP/E1A binding inhibition | AlphaScreen GST-E1A/His-CtBP binding, 1536-well; hits give low values | activity change, % (test concentration not listed) | 340,000 compounds, 0.49% hits | AID 651724; in the data active means activity change below about -65%; inconclusive means mostly about -30% to -63%
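Steps: dispense buffer (Tris pH 8.0, NaCl 300 mM, TCEP 1 mM, BSA, Tween 20); add 5X protein mix (GST-E1A, His-CtBP, 125 nM each); pin 23 nL compound; 2 h at 37 °C, dark; add 5X beads (50 ug/mL); 1 h; read.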
Hits are given with their value; – = inactive; ? = inconclusive; · = no result given; ! = not confirmed by another sample; [ ] = remark or other dose. Unless noted, the call rests on the fitted dose curve; in most records, active means well fitted inhibition curve with a large enough effect; inconclusive means small, poorly fitted or top-dose-only effect; inactive means no such curve, though single readings can be large or run the other way.

SMILES	HP1b chromo inh	JMJD2A Tudor inh	BAZ2B inh	Six1-Eya2 inh	G9a block	CtBP-E1A inh
O=c1[nH][nH]c(-c2ccccc2O)c1C(C[N+](=O)[O-])c1ccc(Cl)cc1Cl (stereo not given)	–	–	?	–	–	–
COC(=O)c1cc(NC(=O)Nc2ccc3snnc3c2)cc(C(=O)OC)c1	–	–	–	·	?	·
CCOCCCNC(=S)Nc1ccc(S(N)(=O)=O)cc1	–	–	–	–	28µM	–
C#CCOCCOCCOCCNc1nc(N2CCN(C(=O)[C@H](Cc3ccc(O)cc3)n3cc([C@@H](N)CC(C)C)nn3)CC2)nc(N2CCN(C(=O)[C@H](Cc3ccc(O)cc3)n3cc([C@@H](N)CC(C)C)nn3)CC2)n1	·	·	50µM	·	–	·
S=c1[nH]nc(C2CCCCC2)n1/N=C/c1ccc(Cl)cc1	–	–	–	–	40µM	–
Cc1n[nH]c(=S)n1/N=C/c1ccccc1	–	3.98µM	–	–	10µM	–
Cc1c(Cl)cccc1NC(=O)CC(c1ccc(F)cc1)N1Cc2ccccc2C1=O (stereo not given)	–	–	–	·	?	·
CC(C)C(=O)Nc1ccc(NC(=O)c2ccco2)cn1	–	–	?	–	35µM	–
CCC(C)NCCOc1cccc(Br)c1 (stereo not given)	?	4.5µM	–	–	8.9µM	–
COc1ccccc1OCC(=O)Nc1oc(-c2ccccc2)c(-c2ccccc2)c1C#N	–	?	–	–	–	–
CCOc1cc(C(c2c(C)[nH]n(-c3ccccc3)c2=O)c2c(C)[nH]n(-c3ccccc3)c2=O)ccc1O	?	50µM	11µM	·	?	·
COc1ccc(OC)c2nc(-c3ccncc3)ccc12	–	–	–	–	–	–
COc1cc(OC)cc(C(=O)Oc2c(CN3CCOCC3)cc(Cl)c3cccnc23)c1	–	–	22µM	?	–	?
COc1ccccc1CNC(=O)[C@H](C)NC(=O)C1CCN(C(=O)[C@@H](N)CC(C)C)CC1	–	–	–	–	–[12.7 µM]	–
CCOC(=O)c1ccc(NC(=S)NCCCN2CCOCC2)cc1	–	–	–	–	·	–
CSCCC(NC(=O)c1ccccc1Cl)C(=O)NC1CCN(Cc2ccccc2)CC1 (stereo not given)	–	–	–	–	1.6µM	–
Cc1ccc(CSc2nc3ccncc3[nH]2)cc1	–	–	–	–	–	–
CCN1C(=O)/C(=C\c2ccc3c(c2)OCO3)C(C(=O)OC)=C1C	?	–	?	–	50µM	–
Cc1c(CNCc2ccc(Cl)cc2)c(C(=O)O)c(C)n1Cc1ccc(F)cc1	–	–	–	·	–	·
CCc1noc(C)c1C(=O)Nc1nc(-c2ccc(OC)c(OC)c2)cs1	–	–	–	–	?	–
COc1ccc(C)cc1NC(=O)CSc1ccc(-c2ccco2)nn1	–	?	?	–	40µM	–
COc1cc(OC)c(C(=O)OC(C)C(=O)Nc2cccc(C(F)(F)F)c2)cc1OC (stereo not given)	–	–	–	–	–	–
CS(=O)(=O)N1CCN(Cc2ccccc2C(F)(F)F)CC1	–	–[11.4 µM]	–	–	–	–
COc1ccc(C2=NS(=O)(=O)N(C)C(C(=O)N(C)Cc3ccccc3)=C2)cc1OC	–	5.01µM!	–	–	14.1µM!	–
Cc1ccc(C)c(NC(=O)C(Sc2cccc[n+]2[O-])c2ccccc2)c1 (stereo not given)	–	–	–	–	45µM	–
SMILES	HP1b chromo inh	JMJD2A Tudor inh	BAZ2B inh	Six1-Eya2 inh	G9a block	CtBP-E1A inh
COc1ccc(S(=O)(=O)Nc2cc(Sc3ncn[nH]3)c(O)c3ccccc23)cc1	?	5.6µM	45µM	–	1.6µM	–
O=C(NC1CCSc2ccccc21)c1ccccc1Br (stereo not given)	–	–	–	–	·	–
Cc1ccc2c(C)c(C(=O)NCC(c3ccc(Cl)cc3)N3CCOCC3)oc2c1 (stereo not given)	–	–	?	·	12.6µM	·
Cn1c(CNS(=O)(=O)c2ccc(Br)cc2)n[nH]c1=S	–	7.94µM	–	–	22.4µM	–
CCOC(=O)C1=C(C)N(c2ccc(OC)cc2)C(=O)/C1=C\c1cccs1	–	–	?	–	–	–
Cc1sc2nc(C3CC3)nc(N3CCN(C(=O)c4ccccc4F)CC3)c2c1C	–	–	–	–	45µM	–
COc1ccc(C(=O)N/C(=C\c2ccc([N+](=O)[O-])cc2)C(=O)NC(CCSC)C(=O)O)cc1 (stereo not given)	–	–	–	–	50.1µM	·
Cc1cc(C)c(NC(=O)CCN2CCCCC2)c(C)c1	–	–	–	·	–	·

Screens deposited in PubChem by National Center for Advancing Translational Sciences (NCATS).
